Bioassay records as filed in PubChem.
Compounds with a hit are over-represented: about 12% of the library has one in this group of screens.
G9a block: qHTS Assay for Inhibitors of Histone Lysine Methyltransferase G9a; Histone-lysine N-methyltransferase EHMT2 (Homo sapiens), Q96KQ7; G9a H3K9 monomethylation, AlphaScreen, 2 h; Potency, µM (titrated, usually from 102 µM), actives largely listed as inhibitors; hit rate 8.8% among 350,000; note: nearly all actives have a fitted effect of over 75% in size
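Signal arises when biotinylated H3K9 peptide, once monomethylated, bridges streptavidin donor and antibody-captured acceptor beads. Enzyme at 20 nM was preincubated 15 min with test compounds; peptide 500 nM and SAM 20 uM then reacted for 2 h.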
HP1b chromo inh: HTS for Inhibitors of HP1-beta Chromodomain Interactions with Methylated Histone Tails; Potency, µM (highest dose often 114 µM), hits mostly inhibitors; Chromobox protein homolog 1 (Homo sapiens), P83916; hit rate 0.56% among 390,000; AlphaScreen HP1-beta / biotin-H3K9me3 peptide binding; note: nearly all actives have a fitted effect of over 70% in size
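AlphaScreen: HP1-beta (50 nM) preformed 30 min with biotin-H3(1-18)K9me3 peptide (50 nM) in PBS pH 7.4, 0.01% Tween-20. Compound added for 30 min at RT, then streptavidin donor/nickel chelate acceptor beads (10 ug/mL) for 30 min.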
Sfp PPTase inh: qHTS Assay for Inhibitors of Bacillus subtilis Sfp phosphopantetheinyl transferase (PPTase) | hit rate 3.5% among 310,000 | Potency, µM, most hits filed as inhibitors | 4'-phosphopantetheinyl transferase ffp (Bacillus subtilis), Q9F4F7 | Biochemical Sfp PPTase activity, qHTS | AID 1490, 2009;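 note: the enzyme is Sfp with the accession as filed and its product quenches rhodamine fluorescence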
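Reaction rates are the 30-min fluorescence difference (ex 525, em 598 nm) in wells containing 15 nM Sfp, 5 uM rhodamine-CoA and 12.5 uM BHQ-2-YbbR at pH 7.6 with 10 mM MgCl2.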
JMJD2A Tudor: qHTS Assay for Inhibitors of JMJD2A-Tudor Domain; AlphaScreen JMJD2A-Tudor / H3K4me3 peptide binding; hit rate 4.4% among 390,000; Lysine-specific demethylase 4A (Homo sapiens), O75164; AID 504339, 2011; Potency, µM (highest dose often 114 µM), usual class: inhibitors; note: nearly all actives have a fitted effect of over 50% in size
Target sequence (O75164 whole entry, looked up, the tested form may be a part): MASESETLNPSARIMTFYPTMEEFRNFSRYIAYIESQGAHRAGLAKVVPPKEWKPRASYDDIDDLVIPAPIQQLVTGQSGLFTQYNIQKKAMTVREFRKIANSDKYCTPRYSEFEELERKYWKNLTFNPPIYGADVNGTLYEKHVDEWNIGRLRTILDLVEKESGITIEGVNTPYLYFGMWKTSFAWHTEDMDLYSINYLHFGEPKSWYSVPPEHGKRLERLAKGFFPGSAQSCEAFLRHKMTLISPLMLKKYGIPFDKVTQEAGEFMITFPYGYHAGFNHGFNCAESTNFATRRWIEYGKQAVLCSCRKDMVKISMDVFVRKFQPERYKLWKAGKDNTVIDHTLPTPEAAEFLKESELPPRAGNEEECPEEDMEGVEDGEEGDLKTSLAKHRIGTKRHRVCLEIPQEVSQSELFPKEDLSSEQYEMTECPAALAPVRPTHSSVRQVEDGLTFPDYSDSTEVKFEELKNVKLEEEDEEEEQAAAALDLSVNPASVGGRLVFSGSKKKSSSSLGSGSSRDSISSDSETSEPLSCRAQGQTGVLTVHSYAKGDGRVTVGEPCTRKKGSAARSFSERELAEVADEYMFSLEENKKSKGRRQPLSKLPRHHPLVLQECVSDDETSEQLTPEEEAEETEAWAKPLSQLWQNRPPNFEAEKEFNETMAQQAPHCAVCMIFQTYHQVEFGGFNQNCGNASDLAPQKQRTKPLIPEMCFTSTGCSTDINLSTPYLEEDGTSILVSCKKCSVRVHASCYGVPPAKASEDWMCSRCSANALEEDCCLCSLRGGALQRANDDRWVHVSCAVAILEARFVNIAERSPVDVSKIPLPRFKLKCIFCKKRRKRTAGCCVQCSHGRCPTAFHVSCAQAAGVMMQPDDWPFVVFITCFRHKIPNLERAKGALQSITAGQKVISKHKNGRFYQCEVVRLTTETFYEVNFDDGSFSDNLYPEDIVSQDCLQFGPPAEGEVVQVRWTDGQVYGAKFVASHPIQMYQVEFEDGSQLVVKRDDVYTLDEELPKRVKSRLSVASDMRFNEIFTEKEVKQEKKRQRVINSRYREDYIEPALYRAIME
TDP1 inh: qHTS Assay for Inhibitors of Tyrosyl-DNA Phosphodiesterase (TDP1); Tyrosyl-DNA phosphodiesterase 1 (Homo sapiens), Q9NUW8; Potency, µM (series often up to 130 µM), actives largely listed as inhibitors; hit rate 0.28% among 350,000; AID 485290, 2010; recombinant TDP1, AlphaScreen DNA substrate cleavage; note: nearly all actives have a fitted effect of over 40% in size
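AlphaScreen read-out: signal falls as enzyme removes the 3' tyrosine-FITC from a 5'-biotinylated DNA oligo (15 nM, 5 min, RT). Enzyme was E. coli-made recombinant Tdp1 at 1 nM, exposed to compound for 15 min beforehand; beads 10 ug/ml, 10 min.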
BAZ2B inh: qHTS Assay for Inhibitors of BAZ2B | Bromodomain adjacent to zinc finger domain protein 2B (Homo sapiens), Q9UIF8 | AlphaScreen BAZ2B-H3K14Ac peptide displacement | Potency, µM (titrated, usually from 114 µM), actives largely listed as inhibitors | hit rate 4.4% among 360,000 | AID 504333, 2011; note: nearly all actives have a fitted effect of over 60% in size
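BAZ2B (50 nM) with biotin-H3(5-23)K14Ac peptide (50 nM) in PBS pH 7.4, 0.01% Tween-20, preformed 30 min, then compound 30 min at room temperature; top concentration 110uM. AlphaScreen streptavidin donor/nickel chelate acceptor beads (10 ug/mL final), 20 min dark, signal read.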
Numbers stand for hits; i = inactive; ? = inconclusive; nt = no result given; [ ] = remark or other dose. Calls come from the whole dose curve; as a rule, active = well fitted curve in the direction sought with a large enough effect; inconclusive = small, poorly fitted or top-dose-only effect, or another doubt; inactive = no such curve, though single readings can be large; an effect the other way counts as inactive or inconclusive.

SMILES	G9a block	HP1b chromo inh	Sfp PPTase inh	JMJD2A Tudor	TDP1 inh	BAZ2B inh
Cc1ccc(C)c(NS(=O)(=O)c2ccc(OCC(=O)NCC3CCCO3)cc2)c1 (stereo unspecified)	i	i	i	i	i	i
NC(=O)N/N=C1\c2ccccc2-c2c(C(N)=O)cccc21	i	i	i	i	nt	i
Cc1cccc(-n2cc(C(=O)O)c(=O)cc2C)c1	22µM	i	i	45µM	i	i
O=C(NCc1ccc(F)cc1)n1cc(P(=S)(c2ccccc2)c2ccccc2)c2ccccc21	nt	nt	nt	i	i	nt
CN(Cc1n[nH]c(=S)n1C)S(=O)(=O)c1ccccc1	nt	i	i	5.62µM	i	i
COc1ccc(N2CCN(CCCNC(=O)c3ccc4nc(N5CCCCC5)sc4c3)CC2)cc1	?	?	nt	45µM	i	25µM
CCOC(=O)N1CCN([N+]([O-])=NOc2cc(O/N=[N+](\[O-])N(CC)CC)c([N+](=O)[O-])cc2[N+](=O)[O-])CC1	nt	i	i	i	i	nt
COCCNCCCCSc1ccc(Cl)cc1	nt	i	?	8.9µM	i	56µM
O=C(NCCC(=O)N1CCN(c2ccccc2O)CC1)c1ccc(Cl)cc1	50µM	i	nt	i	i	i
CCOc1ccc(Nc2nc(-c3cccc(Cl)c3)c3c(n2)-c2ccccc2OC3)cc1	12.6µM	i	nt	?	i	i
O=C(Nc1ccc2c(c1)ncn2-c1ccccc1)c1ccco1	11µM	i	32µM	i	i	i
CC(C)(C)CNc1cc(N2CCOCC2)ccc1[N+](=O)[O-]	32µM	i	i	?	i	?
CCCc1cc(=O)[nH]c(SCc2ccccc2)n1	i[12.7 µM]	i	i	i	i	i
CCCS(=O)(=O)c1c(S(=O)(=O)CCC)c2c(N)cccn2c1C(=O)OC	nt	i	28.2µM	i	i	?
Cc1ccccc1-c1nc(NCCN2CCOCC2)c2ccccc2n1	nt	nt	?	nt	7.9µM	nt
O=C1NC(=O)/C(=C\c2ccc(OCc3cnc(Cl)s3)cc2)S1	?	i	i	i	i	i
Nc1c(O)ccc2c1C(=O)c1ccccc1C2=O	2.5µM	16µM	i	?	i	25µM
O=C(C1CCCN(Cc2cccnc2)C1)N1CCCCC1 (stereo unspecified)	4µM	?	50µM	?	i	22µM
O=C(NCc1ccco1)c1cccc(Nc2nc3ccc(Br)cc3[nH]2)c1	?	i	i	?	i	i
O=C(N/N=C/c1cccc([N+](=O)[O-])c1)c1ccc2c(c1)OCCO2	i	i	i	i	i	i
CCOc1ccc(CN2CCNC(=O)C2CC(=O)NC2CCCCCC2)cc1 (stereo unspecified)	39.8µM	i	i	i	i	i
CC1Cn2c(nnc2-c2cc3ccccc3cc2O)S1 (stereo unspecified)	?	i	i	i	i	i
Cc1[nH]n(-c2ccccc2)c(=O)c1N=O	i[12.7 µM]	i	i	i	i	i
CN(CCCCOc1ccc(F)cc1)Cc1ccccc1	nt	?	i	22µM	nt	79µM
CC(C)(C)C(=O)Nc1ccc2c(c1)OCCOCCOc1cc(NC(=O)C(C)(C)C)ccc1OCCOCCO2	i	i	i	i	i	i
CC(C)[C@@H]1NC(=O)c2cc([N+](=O)[O-])cc(I)c2NCCC[C@@H](C(N)=O)NC(=O)[C@H](CO)NC1=O	40µM	i	i	i	i	?
